Compounds with a hit are over-represented: about 1.2% of the library has one in this group of screens.
HUVEC tox TNFa = cytotoxicity in TNFa-stimulated HUVEC, primary screen, cytotoxicity control for VCAM1 expression modulator project, imaging, Hoechst nuclei count; HUVEC TNFalpha-stimulated, Hoechst cell count; cell count reduction, % at 2 µM; 93,000 tested, 0.17% active;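 active = cell count reduction exceeding the screen mean by over 5 SD, scaled to untreated wells per plate, cut at about 78% in these data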;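 note: cells counted after 24 h of TNF alpha exposure following the 1 h pretreatment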
cytoskel mod = modifiers of F-actin cytoskeleton organization, primary screen, imaging, HUVEC, phalloidin staining, high-content imaging | HUVEC TNFa F-actin phalloidin imaging | inhibition, % at 2 µM | 91,000 tested, 0.18% active | AID 836, 2007;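 active = inhibition above the batch mean plus 3 SD and confirmed as a hit by visual image inspection, cut at about 30% in these data, passing the limit was not always enough; inconclusive = above the inhibition threshold but rejected on visual inspection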
VCAM1 TNFa inh = inhibitors of TNFa-induced VCAM1 expression, primary screen, imaging, HUVEC, TNFa stimulus, immunofluorescence; 95,000 tested, 0.48% active; inhibition, % at 2 µM; HUVEC TNFa-induced VCAM-1 immunofluorescence, high-content imaging;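 active = inhibition above the batch mean plus 3 SD, with images confirmed as a hit by eye, cut at about 37% in these data; inconclusive = inhibition above that limit but hit not confirmed in images; inactive = inhibition not above that limit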
E-sel TNF inh = E-selectin induction blockers in HUVEC – imaging, immunofluorescence, high content, primary screen; HUVEC TNFa-induced E-selectin immunofluorescence; inhibition, % at 2 µM; 120,000 tested, 0.71% active; AID 1246, 2008;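 active = inhibition above the batch mean plus 3 SD, and confirmed as a hit on visual image review, cut at about 43% in these data; inconclusive = passes the inhibition cutoff but fails visual image review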
Large screens that a line does not name were inactive.

Cn1c(=O)[nH]c(=O)c2c1nc(Br)n2CCSc1nnnn1-c1ccccc1	none (no result: HUVEC tox TNFa, cytoskel mod, VCAM1 TNFa inh)
CCCOC(=O)c1ccc(Cl)c(NC(=O)c2ccc(-c3ccccc3)cc2)c1	E-sel TNF inh 99.9
COc1ccc(/C(O)=C2\C(=O)C(=O)N(CCN3CCOCC3)C2c2ccccc2OC)cc1 (configuration not stated)	none (no result: HUVEC tox TNFa, cytoskel mod, VCAM1 TNFa inh)
Cc1ccc(/C=C/C(=O)C2C(=O)c3ccccc3C2=O)cc1	E-sel TNF inh 66
C=CCn1c(N2CCCC2)nc2c1c(=O)[nH]c(=O)n2C	VCAM1 TNFa inh 41.1
CCOC(=O)C1C(=O)NC(N2CCCCC2)=NC1c1ccco1 (configuration not stated)	VCAM1 TNFa inh 97.0
CCOc1ccc(NC(=O)Cc2ccccc2)c([N+](=O)[O-])c1	none (no result: HUVEC tox TNFa, cytoskel mod, VCAM1 TNFa inh)
Cc1ccc(OCCCC(=O)Nc2ccc(N3CCOCC3)cc2)c(C)c1	none
Cn1c(CCNC(=O)c2ccco2)nc2cc(NC(=O)C3CCCCC3)ccc21	none
COc1ccc(/C=N/NC(=O)COc2ccccc2-c2ccccc2)cc1	none
COC(=O)c1cc2sc(Cl)cc2n1CC(=O)Nc1cccc(SC)c1	E-sel TNF inh 65
CCC(C)NC(=O)c1ccc([N+](=O)[O-])c(Cl)c1 (configuration not stated)	none (no result: HUVEC tox TNFa, cytoskel mod, VCAM1 TNFa inh)
CCCOC(=O)c1ccc(NC(=O)Oc2ccccc2)cc1	HUVEC tox TNFa 100.0, VCAM1 TNFa inh inconclusive
O=C(Cc1cccs1)NNC(=S)NC(=O)c1ccc(F)c(F)c1	E-sel TNF inh 76 (no result: HUVEC tox TNFa, cytoskel mod, VCAM1 TNFa inh)
O=C(COC(=O)C1CCN(S(=O)(=O)c2ccccc2C(F)(F)F)CC1)NCc1ccc(F)cc1	none (no result: HUVEC tox TNFa, cytoskel mod, VCAM1 TNFa inh)
O=C(Nc1ccc2c(c1)OCO2)C1CC(=O)N(c2ccc3c(c2)OCCO3)C1 (configuration not stated)	none (no result: HUVEC tox TNFa, cytoskel mod, VCAM1 TNFa inh)
CC1CC(=O)NN=C1c1ccc(NCCO)c([N+](=O)[O-])c1 (configuration not stated)	VCAM1 TNFa inh 39.7
COc1ccc(NC(=S)N2CCNC(=O)C2CC(=O)Nc2cccc(Cl)c2C)cc1 (configuration not stated)	none (no result: HUVEC tox TNFa, cytoskel mod, VCAM1 TNFa inh)
C=CCn1c(SCC(=O)NC(=O)c2cccc([N+](=O)[O-])c2)nnc1-c1ccccc1	none (no result: HUVEC tox TNFa, cytoskel mod, VCAM1 TNFa inh)
CSc1ncccc1C(=O)OCC(=O)c1cccc(Br)c1	none (no result: HUVEC tox TNFa, cytoskel mod, VCAM1 TNFa inh)
CCSc1nc2ccccc2n1C(=O)/C=C\c1ccc(OC)c(OC)c1	VCAM1 TNFa inh 94
COc1ccc(-c2nc(CN3CCCCC3c3nccn3C)c(C)o2)c(C)c1C (configuration not stated)	none (no result: HUVEC tox TNFa, cytoskel mod, VCAM1 TNFa inh)
COc1ccc(C(=O)NC2(C(F)(F)F)NC(=O)N(CCCc3ccccc3)C2=O)cc1OC (configuration not stated)	none (no result: HUVEC tox TNFa, cytoskel mod, VCAM1 TNFa inh)
Cc1ccc(N)cc1S(=O)(=O)N(C)C	E-sel TNF inh 55 (no result: HUVEC tox TNFa, cytoskel mod, VCAM1 TNFa inh)
CCc1n[nH]c2c1C(=O)CC(C)(C)C2	E-sel TNF inh 54
COc1ccc(-c2c3c(nc4sc5c(Cl)nc(C)nc5c24)CCC3)cc1	none
COc1ccccc1N1CCN(C(=O)CCCN2C(=O)c3cccc4cccc(c34)C2=O)CC1	none (no result: HUVEC tox TNFa, cytoskel mod, VCAM1 TNFa inh)
Oc1ccccc1Nc1nc(NCC2CCCO2)c2ccccc2n1 (configuration not stated)	E-sel TNF inh 65.0
CCOC(=O)c1c(NC(=O)CSc2nnc(-c3ccccc3)n2CC)sc(C(C)=O)c1C	E-sel TNF inh 100
Cc1cc(C)nc(NS(=O)(=O)c2ccc(NC(=O)C3(c4ccccc4)CCCC3)cc2)n1	none (no result: HUVEC tox TNFa, cytoskel mod, VCAM1 TNFa inh)
O=C(CSc1nc2ccc(NC(=O)CSc3nnnn3-c3ccccc3)cc2s1)Nc1ccccc1	none (no result: HUVEC tox TNFa, cytoskel mod, VCAM1 TNFa inh)
N=c1nc(N)nc2n1NC(c1ccc(F)cc1)=CS2	VCAM1 TNFa inh 55
O=S(=O)(c1cccc(Cl)c1Cl)N1CCCCC1	none
Cc1cc(NCCN2CCCCC2)n2c(nc3ccccc32)c1C#N	E-sel TNF inh 100
Cc1[nH]nc2c1C(=O)CC(C)(C)C2	none
O=C(O)c1ccccc1C(=O)N1CCN(c2cccc(Cl)c2)CC1	none
Cc1cc(C)c2c(N)c3cccc(C)c3nc2n1	none (no result: HUVEC tox TNFa, cytoskel mod, VCAM1 TNFa inh)
CC1SC(C)C(=O)N(CC(=O)NC2CCCCC2)C1=O (configuration not stated)	none (no result: HUVEC tox TNFa, cytoskel mod, VCAM1 TNFa inh)
Cc1ccc(C(=O)NCCCn2ccnc2)cn1	cytoskel mod 30
CC(C)[C@H](NC(N)=O)C(=O)Nc1ccc(F)c(Cl)c1	none (no result: HUVEC tox TNFa, cytoskel mod, VCAM1 TNFa inh)
CC(=O)c1ccc(NC(=O)Oc2ccccc2)cc1	none (no result: E-sel TNF inh)
CSc1oc(-c2ccco2)nc1S(=O)(=O)c1ccccc1	HUVEC tox TNFa 82 (no result: E-sel TNF inh)
COc1ccccc1-n1cnnc1SCC(=O)Nc1nc(C)c(Cl)cc1Cl	none
COc1ccc(-n2nnnc2S(=O)(=O)CC(=O)N2CCCCC2)cc1	VCAM1 TNFa inh inconclusive, E-sel TNF inh 82
COc1ccc(S(=O)(=O)Nc2ccc(C)cc2)cc1N(C)S(=O)(=O)c1ccc(Cl)cc1	E-sel TNF inh 100.0
COc1ccc(C(=O)C(CN2CCOCC2)c2ccccc2)cc1F (configuration not stated)	E-sel TNF inh 62 (no result: HUVEC tox TNFa, VCAM1 TNFa inh)
C=CC(=O)Nc1ccc(Br)cc1	VCAM1 TNFa inh 52.4
CCCOc1ccc(C(=O)C(CN2CCOCC2)c2ccccc2)cc1 (configuration not stated)	VCAM1 TNFa inh 50
c1ccc(-n2c(Sc3cnccn3)nnc2-c2cccs2)cc1	E-sel TNF inh 63
CCC(C)N(NC(C)=O)c1nc(Cl)nc(NC(C)(C)C)n1 (configuration not stated)	none
ClCc1ncc(-c2ccc(Cl)cc2)o1	none (no result: HUVEC tox TNFa, cytoskel mod, VCAM1 TNFa inh)
Cn1c(=O)[nH]c(=O)c2c1nc(N1CCCCC1)n2CCCSc1nnnn1-c1ccccc1	E-sel TNF inh 89.2 (no result: HUVEC tox TNFa, cytoskel mod, VCAM1 TNFa inh)
OC(COCC1CC=CCC1)Cn1cnc2ccccc21 (configuration not stated)	none
CC1C(C(=O)Nc2ccccc2)CCCC1(C)C(=O)O (configuration not stated)	none
Cc1ccc(C(C(=O)NCc2ccco2)N(C(=O)Cc2cccs2)c2cccnc2)cc1 (configuration not stated)	none (no result: HUVEC tox TNFa, cytoskel mod, VCAM1 TNFa inh)
CCOC(=O)/C(=N\Nc1cc(Cl)ccc1Cl)N1CCN(CC)CC1	none (no result: HUVEC tox TNFa, cytoskel mod, VCAM1 TNFa inh)
C=CCn1c(COc2ccc(Cl)cc2)nnc1SCC(=O)N/N=C/c1cccc(O)c1	cytoskel mod 66
CN(C)CCNC(=O)/C(=C/c1ccc(-c2ccc(Cl)cc2)o1)NC(=O)c1ccccc1	E-sel TNF inh 93.5 (no result: HUVEC tox TNFa, cytoskel mod, VCAM1 TNFa inh)
CCOc1ccc(NC(=O)/C=C/c2ccc(OC)cc2)c([N+](=O)[O-])c1	E-sel TNF inh 61 (no result: HUVEC tox TNFa, cytoskel mod, VCAM1 TNFa inh)
CCN(CC)c1ccc2cc(-c3nc4ccccc4n3C)c(=O)oc2c1	VCAM1 TNFa inh 70 (no result: E-sel TNF inh)
NCCN1CCN(CCN)CC1	VCAM1 TNFa inh 94.4
CC(=O)c1ccc(NC(=O)C(C)Nc2ccc(Cl)cc2)cc1 (configuration not stated)	none (no result: HUVEC tox TNFa, cytoskel mod, VCAM1 TNFa inh)
Cc1nc2ccccc2n1C1CCN(C(=O)Nc2ccccc2)CC1	none (no result: HUVEC tox TNFa, cytoskel mod, VCAM1 TNFa inh)
Cc1ncc(N=Nc2ccc(F)cc2)c(-c2ccc(Cl)cc2)n1	none
S=C(Nc1ccccc1Oc1ccccc1)Nc1cccc(Cl)c1Cl	none (no result: HUVEC tox TNFa, cytoskel mod, VCAM1 TNFa inh)

Screens: PubChem, Columbia University Molecular Screening Center
